From PubChem
In the library only some 27% were active in any assay of this set; here they are far more common.
CYP2C19 act: increases human CYP2C19 enzyme activity; recombinant CYP2C19, luciferin-H EGE luminescence; stronger effect = higher value; 0 = fully inhibited enzyme, 1 = untreated enzyme; activation factor at 5 µM; AID 1025; P33261; 96,000 tested, under 10 active;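 active = activation factor of at least 2 at 5 µM in the primary screen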;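 also: 0 = wells with 2.5 mM tranylcypromine and 1 = vehicle-only wells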
Pyk2 oligo antag: blocks oligomerization of human Pyk2 in cells; Q293 cells, Pyk2 FERM NanoBiT luminescence; stronger effect = lower value; Q14289; 0.83% of 99,000 active; z-score (the deposit names both 25 µM and 10 µM);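 active = Z-score of -3 or lower, scaled per plate to the spread of control and sample wells; inactive = z-score above -3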;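 also: negative z-score means lost luminescence so less FERM oligomerization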
Target sequence (Q14289 whole entry, looked up): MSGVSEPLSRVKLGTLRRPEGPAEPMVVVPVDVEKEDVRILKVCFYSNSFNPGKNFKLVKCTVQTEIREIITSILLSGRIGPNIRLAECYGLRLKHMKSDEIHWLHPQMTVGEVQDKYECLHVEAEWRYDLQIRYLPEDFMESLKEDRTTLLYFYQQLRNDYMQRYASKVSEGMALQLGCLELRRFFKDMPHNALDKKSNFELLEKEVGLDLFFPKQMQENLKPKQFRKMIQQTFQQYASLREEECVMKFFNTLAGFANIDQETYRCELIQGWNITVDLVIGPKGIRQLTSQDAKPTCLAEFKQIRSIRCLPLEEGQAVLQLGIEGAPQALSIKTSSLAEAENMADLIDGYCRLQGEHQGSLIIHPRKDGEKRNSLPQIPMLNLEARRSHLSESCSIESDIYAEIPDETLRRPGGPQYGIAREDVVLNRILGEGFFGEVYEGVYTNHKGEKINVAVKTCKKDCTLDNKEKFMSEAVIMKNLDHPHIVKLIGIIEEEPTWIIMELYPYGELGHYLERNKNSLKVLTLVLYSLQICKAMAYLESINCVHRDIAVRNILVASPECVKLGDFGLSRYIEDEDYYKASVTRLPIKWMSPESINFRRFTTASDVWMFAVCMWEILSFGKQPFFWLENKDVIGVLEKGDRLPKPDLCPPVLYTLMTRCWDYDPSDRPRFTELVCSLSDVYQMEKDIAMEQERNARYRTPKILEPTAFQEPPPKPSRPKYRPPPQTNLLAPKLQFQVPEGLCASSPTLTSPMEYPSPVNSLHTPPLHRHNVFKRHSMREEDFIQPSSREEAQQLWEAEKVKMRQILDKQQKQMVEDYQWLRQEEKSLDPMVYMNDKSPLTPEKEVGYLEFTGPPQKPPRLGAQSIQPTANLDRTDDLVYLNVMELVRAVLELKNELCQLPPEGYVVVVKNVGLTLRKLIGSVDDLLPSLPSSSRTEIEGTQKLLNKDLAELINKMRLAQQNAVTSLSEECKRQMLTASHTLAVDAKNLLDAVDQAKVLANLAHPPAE
CYP2C9 activ: CYP2C9 (human) activation; P11712; activation factor at 5 µM; AID 1024; recombinant CYP2C9, luciferin-H conversion, luminescence; stronger effect = higher value; factor 1 = untreated enzyme, 0 = blocked; 1.4% of 96,000 active;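 active = activation factor of 2 or more for CYP2C9 at a 5 µM dose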;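 also: 0 = sulfaphenazole-blocked wells and 1 = vehicle-only wells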
CYP2C9 inh: blocks human cytochrome P450 2C9. P11712. CYP2C9 Supersomes, luciferin-H conversion, luminescence. inhibition, % at 5 µM. 20% of 96,000 active;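 active = blocking of liver enzyme CYP2C9 beyond about 50% at 5 µM, limit read from the data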
Cav32 inh: inhibitors of human Cav3.2 T-type calcium channel; Cav3.2-expressing cells, Fluo-4 calcium fluorescence FDSS; stronger effect = lower value; B-score at 10 µM; 4% of 100,000 active;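 active = single-dose well whose peak fluorescence ratio is a statistical outlier from its plate by either plate-standardised score or position-corrected B-score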
CYP2C19 inh: human CYP2C19 inhibition. P33261. CYP2C19 Supersomes, luciferin-H EGE luminescence, 30 min. inhibition, % at 5 µM. 21% of 96,000 active;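 active = CYP2C19 inhibition above a set limit at 5 µM in the primary screen, cut at about 50% in these data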;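 also: plate controls were negative control wells for no effect and 2.5 mM tranylcypromine positive control for full effect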
Numbers without * were called inactive; nt = no result given.

SMILES	CYP2C19 act	Pyk2 oligo antag	CYP2C9 activ	CYP2C9 inh	Cav32 inh	CYP2C19 inh
CCCCN(CCCC)S(=O)(=O)c1ccc(NC(=O)c2cccs2)cc1	0.4	-3.2*	0.1	91*	-0.78	60*
CN(C)c1nc(SCC#N)nc(N(C)C)n1	nt	0.02	nt	nt	0.29	nt
CCOCCOC(=O)c1ccc(-n2cncn2)nc1	0.4	-0.48	0.8	18	-0.6	61*
c1ccc(CCNc2nc3ccccc3s2)cc1	0	2.1	0.2	82*	-2.2	97*
CC(C(=O)NC(=O)NC1CCCCC1)N1CCN(C(c2ccccc2)c2ccccc2)CC1 (stereo not drawn)	0.7	0	0.2	84*	nt	26
COc1ccc(C2CC(=O)c3cnc(Nc4cc(C)cc(C)c4)nc3C2)cc1 (stereo not drawn)	0.8	-2	0.8	23	-1.1	18
CC(CN1CCCCC1)OC(=O)Cc1ccc(Cl)cc1 (stereo not drawn)	0.4	-0.18	0.9	6	0.76	60*
COC(=O)C1C(=O)C2=C(CC1C)NC(C)=C(C(=O)OCc1ccc(OC)cc1)C2c1ccc(C)o1 (stereo not drawn)	0.4	1.8	0.2	80*	-2.6	61*
Cc1ccc2[nH]c3c(c2c1)CN(C(=O)CN1CCSCC1)CC3	0.5	nt	0.8	15	-0.081	51*
C=CCSc1nnc(CSc2nc3sc4c(c3c(=O)[nH]2)CCCC4)n1-c1ccccc1	0.6	-0.33	0.3	67*	-0.47	37
COc1ccc(CNC(=O)C2CC(c3cc(C(F)(F)F)cc(C(F)(F)F)c3)=NO2)cc1 (stereo not drawn)	nt	nt	nt	nt	-0.035	nt
CCN(C(=O)Cn1c(=O)n(Cc2ccccc2)c(=O)c2ccccc21)c1cccc(C)c1	1	-2.1	0.1	86*	-6.4*	5
C=CCOC(=O)C1=C(C)OC(N)=C(C#N)C1c1c(C)nn(-c2ccccc2)c1Cl (stereo not drawn)	0.1	-1.9	0.2	82*	-9.2*	89*
COc1ccc(Nc2ncnc3sc(-c4ccccc4)cc23)cc1	1.1	-1.2	1.1	-9	-0.094	-15
COC(=O)Cc1c(O)ccn(Cc2cccc3ccccc23)c1=O	0.4	-0.71	0.5	47	-0.001	64*
COc1ccccc1NC(=O)c1ccc(N)cc1	0.8	-0.51	4.1*	-313	-4.2*	15
CC(=O)N1c2ccc3ccccc3c2C(C)CC12CCCCC2 (stereo not drawn)	0	-1.9	0.1	94*	-1	98*
CCn1c(CNc2ccc(F)cc2)nnc1SCC(=O)Nc1ccc(OC)cc1OC	0.5	0.15	0.9	11	-1.3	50*
CC(=O)Nc1nc(-c2ccc(Br)s2)cs1	0.7	0.14	0.8	24	-0.82	28
O=C(CCN1CCC(c2ccccc2)C1)c1ccccc1 (stereo not drawn)	0.1	0.8	0.4	58*	2.2	88*
CCn1c(Cc2ccc(OC)cc2)nnc1SCC(=O)Nc1cccc(C(=O)OC)c1	nt	-0.88	nt	nt	-1.4	nt
O=C1C(C23CC4CC(CC(C4)C2)C3)C(=O)N(c2ccccc2)N1c1ccccc1	nt	-1.7	nt	nt	0.36	nt
Clc1ccc(-c2nc(NCCN3CCOCC3)c3ccccc3n2)cc1	0.8	-0.31	0.5	50*	0.45	20
COc1ccc(-c2n[nH]c(C)c2-c2cnn(-c3ccccc3)c2)c(O)c1	nt	-0.58	nt	nt	-2.1	nt
O=C(Cn1c(=O)sc2ccccc21)NCCOc1ccccc1F	nt	-0.66	nt	nt	0.00058	nt
Cc1csc(SCC(=O)Nc2cccc(S(=O)(=O)N3CCCC3)c2)n1	0.2	1.2	0.2	78*	0.0032	81*
Cc1nc(N2CCC(C)CC2)c2c(C)c(C(=O)O)sc2n1	1.1	2	1.1	-8	1.1	-7
CCCCCCN1CC(O)=C(c2ccccc2)C1=N	1.1	0.56	1.3	-34	1.4	-11
O=c1c2ccccc2ncn1-c1ccc2c(c1)OCCO2	0.8	0.31	0.9	12	0.35	19
Cc1cccc2cc(C(c3nnnn3CC3CCCO3)N3CCCc4ccccc43)c(=O)[nH]c12 (stereo not drawn)	0.7	-0.29	0.4	56*	-0.093	28
